# Measurements reported in PubChem BioAssay AID588719 (Southern Research Specialized Biocontainment Screening …, 2011).
# In all, about 1,500 compounds went through this assay and about 920 (61%) were called active. The rule behind the calls is not given here. So high a share suggests a set chosen from earlier hits. This is one part of the list. A call without a number means that no potency is given here. Potency and affinity values are given separately.
# Assay: Vero 76 cell cytotoxicity, dose response, cytotoxicity control for VEEV inhibitor project (AID 588719)
# Details: Vero 76 cells viability, cytotoxicity counter-screen; series mostly up to 25 µM
row,Structure (SMILES),outcome
1,Cc1ccc(Nc2nc(=O)c3cccnc3s2)c(Br)c1,inactive
2,CCN1C/C(=C\c2cc(OC)c(OC)c(OC)c2)C2=NN(c3ccccc3)C(c3cc(OC)c(OC)c(OC)c3)C2C1 (stereo not given),inactive
3,CC(C)CN1C(=O)/C(=C(/C#N)C(=O)NC2CCCCC2)c2ccccc21,inactive
4,Cc1ccc(SCCC(=O)Nc2nccs2)cc1,inactive
5,COc1ccc(C(=O)NC2CCCc3c2cnn3-c2cccc(C)c2C)o1 (stereo not given),inactive
6,Cn1c(CCN2CCCCC2)nc2cc(NC(=O)COc3ccc([N+](=O)[O-])cc3)ccc21,inactive
7,COc1ccc(Cl)cc1S(=O)(=O)N1CCN(C(=O)c2n[nH]c(=O)c3ccccc23)CC1,inactive
8,O=c1oc(C2(O)CCCCC2)cc2ccc(-c3ccc4[nH]ccc4c3)cc12,inactive
9,O=C(C=Cc1cccc(Cl)c1)c1ccccc1,inactive
10,Cc1cc(NC(=O)COC(=O)c2cc(S(=O)(=O)N(C)c3ccccc3)ccc2Cl)no1,inactive
11,Cc1cc(NC(=O)C(C)SCC(=O)N(Cc2ccccc2)c2ccccc2)no1 (stereo not given),inactive
12,O=C(O)c1cc(-c2ccc3ccccc3c2)nc2ccc(F)cc12,inactive
13,Cc1nc(N)ncc1Sc1ccccc1,inactive
14,O=C(/C=C/c1ccnc2ccccc12)c1cccs1,inactive
15,O=C(CSc1nc2ccc(Cl)cc2[nH]1)c1cccs1,inactive
16,CN1CCN(c2ccc(CNS(=O)(=O)c3ccccc3)cc2)CC1,inactive
17,COc1cccc(N2CCN(c3ccc(S(=O)(=O)N4CCN(C)CC4)cc3[N+](=O)[O-])CC2)c1,inactive
18,COc1ccc(N2CCN(CCCn3c(=S)[nH]c4ncccc4c3=O)CC2)cc1,inactive
19,C#CCSc1nc(=O)c2cccnc2n1-c1ccc(C)cc1,inactive
20,CCN(CC)CC(=O)Nc1ccc(/C(C)=N/NC2=NCCN2)cc1,inactive
